The values below come from PubChem BioAssay (NCI).

Molecules are shown by their SMILES. About 83,000 compounds went through this panel and 20% of them were active in at least one assay; those are over-represented in the sample as a whole.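 48-hour exposure, single concentration, 96-well plates; percent growth endpoint where 0 means no net growth. Active: below 10.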 Unmarked numbers belong to inactive results. The source made the active and inactive calls.

Some test systems named below: SR leukemia; RPMI-8226 leukemia; OVCAR-8 ovarian; OVCAR-5 ovarian; OVCAR-4 ovarian; SK-OV-3 ovarian; IGROV1 ovarian; OVCAR-3 ovarian; HS 578T breast; NCI/ADR-RES ovarian; T-47D breast; BT-549 breast; MDA-MB-435 melanoma; SW-620 colon; MCF7 breast; HCT-116 colon; HCC-2998 colon; KM12 colon.
Test in all cases: NCI-60 one-dose screen, 48 h (100 = growth as untreated, 0 = no growth, -100 = all killed)
Holding throughout (settings): 10 µM unless noted

For the compound `COC(=O)C(Cc1ccccc1)Nc1nc(NC(Cc2ccccc2)C(=O)OC)nc(N2CCOCC2)n1` (centres undefined), the growth was 100% in the test on SR leukemia; 98.5% in the test on RPMI-8226 leukemia; 99.6% with OVCAR-8 ovarian; 106% in the test on OVCAR-5 ovarian; 107% with OVCAR-4 ovarian; 103% in the test on SK-OV-3 ovarian. Besides, the growth was 98.6% in the test with IGROV1 ovarian; 111% in the test with OVCAR-3 ovarian; 101% in the test on HS 578T breast; 111% in the test on NCI/ADR-RES ovarian; 101% in the test with T-47D breast; 112% in the test on BT-549 breast. Moreover, the growth in the test on MDA-MB-435 melanoma was 105%; in the test with SW-620 colon, 112%; in the test on MCF7 breast it was 97.8%; with HCT-116 colon it was 99.2%; in the test on HCC-2998 colon it was 110%; with KM12 colon, 99.7%.

For the compound `N#Cc1cccc(CN2CCC3=C(C2)C(=O)N(Cc2ccc(Cl)cc2)C2=NCCCN23)c1`, the growth was 27.6% in the test with SR leukemia; 18.7% in the test with RPMI-8226 leukemia; 21.5% in the test on OVCAR-8 ovarian; 38.7% in the test with OVCAR-5 ovarian; 20.8% in the test with OVCAR-4 ovarian; 35.9% in the test with SK-OV-3 ovarian. For the same compound, the growth in the test on IGROV1 ovarian is 48.2%; in the test on OVCAR-3 ovarian, 23.3%; in the test on HS 578T breast it was 50.5%; with NCI/ADR-RES ovarian, 13.4%; in the test with T-47D breast, 21.2%; with BT-549 breast, 64%. Besides, the growth in the test with MDA-MB-435 melanoma is 20.3%; with SW-620 colon, 36.1%; in the test on MCF7 breast it was 14.2%; with HCT-116 colon, 22.5%; in the test with HCC-2998 colon it was 24.5%; in the test on KM12 colon it was 38.8%.

As to `COc1cc2nc(Cl)nc(Nc3cccc(C4=Nc5c(N)nc(N)nc5NC(c5ccccc5)C4)c3)c2cc1OC` (centres undefined), the growth in the test on SR leukemia is -1.18% (active); with RPMI-8226 leukemia, 49%; in the test with OVCAR-8 ovarian it was 67.2%; in the test with OVCAR-5 ovarian, 110%; in the test with OVCAR-4 ovarian it was 96.7%; with SK-OV-3 ovarian, 121%. Moreover, the growth in the test with IGROV1 ovarian was 86.7%; in the test with OVCAR-3 ovarian it was 77.7%; with HS 578T breast, 96.4%; in the test with NCI/ADR-RES ovarian it was 94.1%; with T-47D breast, 67.5%; in the test on BT-549 breast it was 81.6%. Moreover, the growth is 101% with MDA-MB-435 melanoma; 85.4% in the test with SW-620 colon; 70.5% in the test with MCF7 breast; 74.6% in the test with HCT-116 colon; 94.3% with HCC-2998 colon; 78.3% in the test on KM12 colon.

For `COc1c(N2CC3CCCNC3C2)c(F)cc2c(=O)c(C(=O)N/N=C/c3ccc(N(C)C)cc3)cn(C3CC3)c12` (centres undefined), the growth was -33.5% (active) with SR leukemia; 62.9% with RPMI-8226 leukemia; 87.3% with OVCAR-8 ovarian; 95.7% in the test with OVCAR-5 ovarian; 90% with OVCAR-4 ovarian; 114% in the test on SK-OV-3 ovarian. Further, the growth is 58.9% with IGROV1 ovarian; 51.2% with OVCAR-3 ovarian; 95.8% in the test on HS 578T breast; 81.6% with NCI/ADR-RES ovarian; 95.5% with T-47D breast; 121% in the test with BT-549 breast. For the same compound, the growth with MDA-MB-435 melanoma is 94%; with SW-620 colon, 80.7%; in the test with MCF7 breast, 44.1%; in the test on HCT-116 colon, 31.3%; with HCC-2998 colon, 89.4%; with KM12 colon it was 74.5%.

Take `Cn1cc(-c2cc(N)n3nc(-c4cn(C)c5ccccc45)cc3n2)c2ccccc21`: the growth in the test with SR leukemia was -9.33% (active); in the test on RPMI-8226 leukemia, 18.7%; in the test on OVCAR-8 ovarian, 85.4%; in the test on OVCAR-5 ovarian, 114%; in the test on OVCAR-4 ovarian it was 95%; in the test on SK-OV-3 ovarian, 137%. Moreover, the growth is 104% with IGROV1 ovarian; 101% with OVCAR-3 ovarian; 124% in the test with HS 578T breast; 91.3% with NCI/ADR-RES ovarian; 90% in the test with T-47D breast; 128% with BT-549 breast. In addition, the growth is 0.548% (active) with MDA-MB-435 melanoma; 85.9% in the test with SW-620 colon; 44.8% in the test with MCF7 breast; 62.1% in the test with HCT-116 colon; 78.5% with HCC-2998 colon; 72.7% in the test with KM12 colon.

With `COc1ccc(NC(=O)CSc2nnc(-c3ccc4nc(-c5ccccc5)[nH]c4c3)o2)cc1`, the growth with SR leukemia is 91.2%; with RPMI-8226 leukemia it was 79.1%; in the test with OVCAR-8 ovarian, 101%; with OVCAR-5 ovarian it was 101%; in the test on OVCAR-4 ovarian, 100%; with SK-OV-3 ovarian, 108%. For the same compound, the growth in the test with IGROV1 ovarian was 92.9%; in the test with OVCAR-3 ovarian, 110%; with HS 578T breast it was 105%; with NCI/ADR-RES ovarian, 101%; in the test with T-47D breast it was 94.7%; in the test on BT-549 breast, 93.5%. For the same compound, the growth with MDA-MB-435 melanoma was 100%; in the test on SW-620 colon, 104%; with MCF7 breast, 86.2%; in the test on HCT-116 colon, 102%; in the test with HCC-2998 colon it was 114%; in the test on KM12 colon it was 99.4%.

On to `Cc1[nH]c(C(=O)Nc2ccccc2OCc2cccc(C(=O)N3CCC[C@@H](N)C3)c2)c(Cl)c1Cl`, for which the growth with SR leukemia was -46.2% (active); in the test with RPMI-8226 leukemia it was -38.5% (active); in the test on OVCAR-8 ovarian it was -45.2% (active); in the test on OVCAR-5 ovarian, -87.3% (active); in the test with OVCAR-4 ovarian, -77.4% (active); in the test with SK-OV-3 ovarian it was -59.3% (active). Moreover, the growth in the test on IGROV1 ovarian was -73.5% (active); with OVCAR-3 ovarian, -87.4% (active); in the test with HS 578T breast, -50.9% (active); with NCI/ADR-RES ovarian it was -68.8% (active); in the test with T-47D breast, -55.2% (active); in the test with BT-549 breast it was -89.4% (active). Further, the growth with MDA-MB-435 melanoma was -96.6% (active); in the test with SW-620 colon, -75.9% (active); with MCF7 breast, -77.5% (active); in the test on HCT-116 colon, -82.1% (active); in the test with HCC-2998 colon it was -92.5% (active); in the test with KM12 colon, -80% (active).

For the compound `CCn1c2ccccc2c2cc(-n3nncc3-c3ccccc3)ccc21`, the growth in the test on SR leukemia is 10.4%; in the test with RPMI-8226 leukemia, 19.8%; with OVCAR-8 ovarian, 27%; with OVCAR-5 ovarian it was 35.4%; in the test with OVCAR-4 ovarian, 43%; in the test with SK-OV-3 ovarian, 42.4%. The growth with IGROV1 ovarian is 16.2%; with OVCAR-3 ovarian it was 4.2% (active); in the test on HS 578T breast, 19.3%; with NCI/ADR-RES ovarian, 6.13% (active); in the test on T-47D breast, 61.8%; with BT-549 breast, 80.5%. For the same compound, the growth in the test on MDA-MB-435 melanoma was -14.3% (active); with SW-620 colon, 21.3%; in the test with MCF7 breast, 13.4%; in the test with HCT-116 colon, 5.07% (active); in the test with HCC-2998 colon, 15.2%; with KM12 colon, 17.1%.
